Source: PubChem BioAssay (National Center for Advancing Translational Sciences (NCATS))
GPT2 inhibitor: GPT2 alanine aminotransferase inhibition | Q8TD30 | Potency, µM (doses to about 57.7 µM), for inactives: at the top dose activity change, negative = inhibition, usual class: inhibitors | actives 0.25% (n = 100,000) | Recombinant GPT2, coupled pyruvate oxidase/HRP Amplex Red fluorescence | AID 1671188; also: nearly all actives have a fitted effect of over 60% in size
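Recombinant GPT2 (10ng/uL) with 250uM a-KG and 2mM L-alanine, 30 min at room temperature, in HEPES pH 7.5 buffer. Pyruvate detected by pyruvate oxidase/HRP/Amplex Red fluorescence after 30 min in the dark; AOA (50uM) as positive control.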
NPR1 antag: human Npr1 receptor antagonism | HEK293 hNpr1 GloSensor cGMP, ANP-stimulated luminescence | Potency, µM (top dose mostly 46.3 µM), for inactives: at the top dose activity change, negative = inhibition, usual class: inhibitors | actives 1.6% (n = 76,000) | AID 1347048; calls by dose curve; also: nearly all actives have a fitted effect of over 60% in size
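Compound pre-incubated 30 min at room temperature on GloSensor-loaded HEK293 cells stably carrying hNpr1 and the pGS-40F cGMP biosensor. Stimulation uses hNppA at 0.1 nM final; luminescence is taken at baseline and 20 min post-agonist.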
3T3 cytotox: cytotoxic compounds in NIH 3T3 cells | NIH 3T3 viability, CellTiter-Glo ATP luminescence, 48-72 h | actives 4.3% (n = 94,000) | Potency, µM (series often up to 96.7 µM), without a hit: at the highest dose activity change, negative = cytotoxicity, actives largely listed as inhibitors; also: nearly all actives have a fitted effect of over 55% in size
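Mouse fibroblast NIH 3T3 cells, 400 per well, received compound via pintool and were incubated for 48 or 72 hr prior to CellTiter-Glo ATP luminescence measurement.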
HEK cytotox: kills HEK 293 cells; HEK 293 viability, ATP luminescence (CellTiter-Glo), 48-72 h; Potency, µM (highest dose often 115 µM), inactives show top-dose activity change, negative = cytotoxicity, usual class: inhibitors; actives 6.6% (n = 94,000); AID 1345083; also: nearly all actives have a fitted effect of over 60% in size
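Read-out: CellTiter-Glo ATP luminescence. Cells: HEK 293, 250 cells/well. Exposure: 48 or 72 hr, 37 degree Celsius.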
Luciferase inh: blocks purified firefly luciferase enzyme activity; P08659; Potency, µM (titrated, usually from 115 µM), hits mostly inhibitors; purified P. pyralis luciferase, luminescence, biochemical; actives 2.5% (n = 76,000); AID 1347043; also: nearly all actives have a fitted effect of over 65% in size
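Luminescence read by CCD imager after adding enzyme (10nM final) to wells holding compound, titrated in qHTS. Substrates 10uM each D-luciferin and ATP; buffer 50mM Tris acetate pH 7.5, 10mM Mg acetate, Tween-20, BSA.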
The depositor's hits bear a star; i = inactive; ? = inconclusive; . = not tested or not shown; [ ] = remark or other dose. Compounds with a hit are over-represented: about 10% of the library has one in this group of screens. Unless noted, calls follow the shape of the dose curve; as a rule, active = well fitted curve in the direction sought with a large enough effect; inconclusive = small, poorly fitted or top-dose-only effect, or another doubt; inactive = no such curve, though single readings can be large; an effect the other way counts as inactive or inconclusive. % is scaled to controls: 0 for no effect and ±100 for the full control effect; potency is read from the fitted curve at half-maximal effect.

SMILES	GPT2 inhibitor	NPR1 antag	3T3 cytotox	HEK cytotox	Luciferase inh
COc1ccc(-c2cc3c(=O)n(CCNC(=O)c4cccc5[nH]ccc45)ccn3n2)cc1	i	-22.2%	?	31.6µM*	6.31µM*
O=C(Nc1ccccc1)NC1CCN(Cc2cccc(-c3ccc(F)c(F)c3)c2)CC1	-29.5%	.	15.8µM*	20µM*	.
Cc1ccc(-c2noc([C@@H]3Cc4nc[nH]c4CN3CC3CCCCC3)n2)cc1	0.3%[88.5 µM]	0.8%[70.6 µM]	70.8µM*	63.1µM*	?
CC(C)NC(=O)c1ccc2nnc(-c3ccc(C(F)(F)F)cc3)n2c1	0.5%	.	-23.5%	3.1%	.
O=C(NC1CC1)c1nc(-c2ccccc2)c2ccccn12	i	3.6%[70.6 µM]	?	63.1µM*	i
CN(c1ccccc1)c1cc(=O)c2ccnc(-c3ccncc3)c2o1	-10.4%[88.5 µM]	1.8%[70.6 µM]	25.1µM*	-18.5%[172 µM]	i
O=S(=O)(c1ccccc1Cl)N1CCCC(CO)(Cc2cccc(Cl)c2)C1 (centres undefined)	i	-26.7%	?	25.1µM*	i
Cn1ncc2c(C(=O)NCc3ccc(Cl)cc3)cc(-c3ccsc3)nc21	-6.0%	.	31.6µM*	35.5µM*	.
O=C(NCCc1ccc(Cl)cc1)c1nc2cccnc2n(C2CCCCC2)c1=O	i	.	-24.2%	?	.
COC(=O)[C@@H]1Cc2c([nH]c3ccccc23)[C@H]2C[C@@H](NCCNC(C)=O)C[C@@H](c3ccccc3)N21	-3.5%	-3.6%	79.4µM*	?	?
Cc1cnc(CCNC(=O)c2cccs2)n1CC1CC1	i	-2.7%	-4.2%	-0.7%	i
COC(=O)c1cccc(NC(=S)N[C@@H]2C=C[C@@H](c3c(C)nn(-c4ccc(C(C)C)cc4)c3C)C2)c1	-15.6%	?	?	?	12.6µM*
CCc1cccc2c(C(CC(=O)N3CCCC3)c3cccc(Cl)c3)c[nH]c12 (centres undefined)	-2.8%	-2.5%	-24.1%	?	i
COCc1ccc2c(c1)c(OC(C)(C)C(=O)N1CCN(CCO)CC1)nn2Cc1cccnc1	0.4%	8.4%	35.5µM*	i	i
CNc1ccc(-c2noc([C@@H]3CCCN3Cc3ccccn3)n2)cn1	i	-1.2%[70.6 µM]	?	-24.4%[172 µM]	?
CC1(c2ccccc2)N(Cc2ccc(O)cc2)C(=O)OC12CCN(Cc1ccncc1)CC2 (centres undefined)	-17.7%	0.7%	-25.9%	?	i
COCCOC1CN(C2CCN(S(=O)(=O)c3ccccc3)CC2)C12CCCCC2 (centres undefined)	?	-6.5%	-11.2%	-16.8%	i
COc1ccccc1Nc1ccnc(N2CCC(C(=O)N3CCCC3)CC2)n1	i	.	?	?	.
CC1(CNC(=O)c2ccc(C#N)cc2)CCOCC1	2.3%	-2.4%	0.7%	-2.6%	i
Cc1nn2c(c1-c1ccccc1Oc1ccccc1)N(C(=O)c1ccc(F)cc1)CCC2	0.6%[88.5 µM]	-7.8%[70.6 µM]	?	?	i
CN1CCN(C(=O)c2csc(N3CCN(c4ccc(Cl)cc4)CC3)n2)CC1	i	-11.3%	?	?	?
O=C(Nc1cc(F)cc(F)c1)N1CCCC2(C1)Nc1cccnc1NC2=NC1CCCC1 (centres undefined)	-26.3%	-23.9%	?	39.8µM*	i
COc1cccc(-c2ccc(CN3CCCC(NC(=O)C(C)C)C3)cc2)c1 (centres undefined)	4.3%	.	?	39.8µM*	.
COc1cccc(N2CC(C(=O)NCCc3ccc(Cl)cc3)NC2=O)c1 (centres undefined)	i	10.5%	?	-23.6%	i
COc1cc(OC)cc(C(=O)N2CCC(Cc3nc(-c4cccc(OC)c4)no3)CC2)c1	i	?	?	44.7µM*	i
COc1ccc(CNC(=O)CC[C@@H]2CNC(=O)[C@@H]3C[C@H](NCc4ccc(F)cc4)CN23)cc1	i	-0.5%	-1.3%	-3.2%	i
CCCc1nc(NCc2ccc(-c3noc(C)n3)cc2)c2cnn(C)c2n1	-0.5%	11.2µM*	?	17.8µM*	i
